Screening data deposited in PubChem BioAssay by The Scripps Research Institute Molecular Screening Center.
Shown are actives, neighbours in structure and some others; about 1.8% of the full set was active somewhere.
GSTO1 inh: inhibitors of recombinant GSTO1, primary screen, counter-screen for RBBP9 inhibitor project, biochemical, fluorescence polarization | Glutathione S-transferase omega-1 (Homo sapiens), P78417 | 1.1% of 300,000 active | inhibition, % at 5.96 µM | activity-based probe fluorescence polarization | AID 1974, 2009;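 active = inhibition above the campaign mean inhibition plus 3 SD, cut at about 35% in these data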;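 also: 0% = GSTO1-1 with DMSO and 100% = wells lacking GSTO1-1 enzyme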
Target sequence (P78417 whole entry, looked up): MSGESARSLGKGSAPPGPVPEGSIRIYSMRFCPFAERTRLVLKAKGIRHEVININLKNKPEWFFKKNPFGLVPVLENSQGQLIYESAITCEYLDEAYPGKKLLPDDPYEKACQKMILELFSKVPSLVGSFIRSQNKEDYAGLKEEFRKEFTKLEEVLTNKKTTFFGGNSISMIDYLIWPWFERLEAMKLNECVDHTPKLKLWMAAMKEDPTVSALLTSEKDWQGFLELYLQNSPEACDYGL
LYPLA1 inh: LYPLA1 inhibitors, primary screen, counter-screen for PME1 inhibitor project, biochemical, fluorescence polarization, FP-Rh probe ABPP; AID 2174, 2009; 0.16% of 320,000 active; Acyl-protein thioesterase 1 (Homo sapiens), O75608; recombinant LYPLA1; inhibition, % at 5.9 µM;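 active = inhibition above the mean of all tested compounds plus 3 SD, set per campaign, cut at about 14% in these data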;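 also: inhibitors block serine hydrolase probe labeling of LYPLA1 so polarization falls; 0% = enzyme with DMSO and 100% = wells lacking LYPLA1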
Target sequence (O75608 whole entry, looked up): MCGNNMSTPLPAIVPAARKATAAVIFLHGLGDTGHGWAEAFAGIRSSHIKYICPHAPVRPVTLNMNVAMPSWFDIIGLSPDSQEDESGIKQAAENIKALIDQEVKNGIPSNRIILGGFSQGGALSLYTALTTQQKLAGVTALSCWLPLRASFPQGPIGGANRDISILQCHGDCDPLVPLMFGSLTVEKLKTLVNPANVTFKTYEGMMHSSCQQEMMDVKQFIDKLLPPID
PAD4 FP inh: human PAD4 inhibitors, primary screen, biochemical, fluorescence polarization, 1536-well format; 0.41% of 330,000 active; recombinant PAD4, RCA probe fluorescence polarization; inhibition, % at 6.36 µM; Protein-arginine deiminase type-4 (Homo sapiens), Q9UM07;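 active = percent inhibition above a cutoff equal to the mean of all tested compounds plus 3 SD, cut at about 15% in these data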;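 also: 0% = PAD4 with RCA probe and DMSO and 100% = probe without PAD4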
Fam108B inh: mouse Fam108B serine hydrolase inhibitors, primary screen, counter-screen for RBBP9 inhibitor project, biochemical, fluorescence polarization | recombinant Fam108B, FP-Rh probe fluorescence polarization | inhibition, % at 9.51 µM | 0.33% of 300,000 active;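 active = inhibition above the screen mean inhibition plus 3 SD, computed separately per campaign, cut at about 18% in these data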;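 also: inhibitors lower polarization as less probe binds the enzyme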
PME-1 primary: PME-1 inhibitors via competitive probe labeling, primary screen, biochemical, fluorescence polarization, FP-Rh probe, HTS; Protein phosphatase methylesterase 1 (Homo sapiens), Q9Y570; recombinant PME-1; inhibition, % at 5.9 µM; 0.53% of 320,000 active;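 active = inhibition above the campaign mean of all compounds plus 3 SD, cut at about 26% in these data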;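 also: competitive labeling of PME-1 active site by serine hydrolase directed probe; 0% = PME-1 with DMSO and 100% = wells lacking PME-1 enzyme; inhibitors block probe labeling so polarization falls and inhibition rises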
LYPLA2 counter: LYPLA2 inhibitors, primary screen, counter-screen for PME1 inhibitor project, biochemical, fluorescence polarization, FP-Rh probe ABPP; Acyl-protein thioesterase 2 (Homo sapiens), O95372; recombinant LYPLA2; inhibition, % at 5.9 µM; 0.38% of 320,000 active; AID 2177, 2009;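 active = inhibition above the screen-wide mean plus 3 SD, limit set per campaign, cut at about 26% in these data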;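 also: 0% = LYPLA2 with DMSO and 100% = wells lacking LYPLA2 enzyme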
LYPLA2 conf: LYPLA2 inhibitors, retest, confirmation, counter-screen for PME1 inhibitor project, biochemical, fluorescence polarization, FP-Rh probe ABPP. inhibition, % at 5.9 µM. shares compounds with LYPLA2 counter. recombinant LYPLA2. 72% of 1,100 active;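 active = mean inhibition across replicates above the hit cutoff set in the primary screen, cut at about 26% in these data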;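 also: blocked labeling of the enzyme by serine hydrolase FP-Rh probe lowers polarization; 0% = enzyme with DMSO and 100% = wells lacking LYPLA2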
LYPLA2 gel ABPP: LYPLA2 inhibitors in proteome, late-stage follow-up, gel-based competitive ABPP, fluorescence, assay provider | shares compounds with LYPLA2 counter | 30% of 150 active | rhLYPLA2 in mouse brain proteome, gel ABPP FP-Rh | inhibition, % at 20 µM;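 active = inhibition of LYPLA2 enzyme probe labeling above about 50%, limit read from the data; inactive = inhibition below that limit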;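 also: loss of FP-Rh probe labeling of the LYPLA2 gel band measured as band density; 0% = DMSO only control band and 100% = blank gel background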
* hit, by the source's call; x = not tested or not shown.

SMILES	GSTO1 inh	LYPLA1 inh	PAD4 FP inh	Fam108B inh	PME-1 primary	LYPLA2 counter	LYPLA2 conf	others
C[C@@]12CCC3[C@@](CCC4[C@@]3(C)CCC[C@@]4(C)C(=O)N3CCCCC3)(CC1=O)C2 (stereo not given in full)	x	1	0	x	1	-2	x
C/C(Cc1ccccc1)=N\NC(=O)CNC(=O)c1ccccc1Br	3	-5	9	0	-8	-4	x
COc1ccccc1Nc1ncc(C(=O)N2CCN(Cc3ccc(OC)c(OC)c3OC)CC2)c2ccccc12	3	2	-2	0	6	46*	24
COc1ccc([C@H]2CC(=O)C=C(c3ccc(F)cc3OCc3ccccc3)C2)cc1OC	x	2	-6	x	3	27*	-4
O=C(C1CCC(CNS(=O)(=O)c2cccc3nsnc23)CC1)N1CC=C(c2ccccc2)CC1 (stereo not given)	-3	1	-4	1	0	42*	41*
S=C(NCCN1CCOCC1)NC1CCCCC1	0	-4	-6	-2	-5	-9	x
CC(=O)c1ccc(N2CCN(C(=O)c3c(-c4ccccc4Cl)noc3C)CC2)cc1	-2	0	0	0	2	0	x
Cc1cc(C)n(C(=O)c2cc3ccccc3c(=O)o2)n1	8	0	-8	1	-8	-4	x
CCOC(=O)c1[nH]c(CN2CCN(c3ccc(OC)cc3)CC2)c(C(=O)OCC)c1C	3	-2	5	3	2	27*	-2
COc1ccc(N2CCN(C(=O)c3ccc(CSc4ccccc4)cc3)CC2)cc1	7	3	1	1	0	30*	42*
CC(=O)c1ccc(N2CCN(C(=O)C3CCN(S(=O)(=O)c4ccc5c(c4)CC(C)N5C(C)=O)CC3)CC2)cc1 (stereo not given)	2	1	0	-8	2	74*	73*	LYPLA2 gel ABPP=64*
COc1ccc(N=C2NC(=O)/C(=C/c3ccc(O)c(OC)c3)S2)cc1	-6	-2	-3	7	7	-3	x
CCCC(=O)Nc1ccc(NC(=S)NC(=O)c2ccccc2[N+](=O)[O-])cc1	-1	2	-4	3	2	30*	31*
CN(Cc1nc(-c2ccc(Cl)cc2)no1)C(=O)c1ccc2c(c1)OCO2	4	13	-1	1	4	34*	34*
O=C(O)c1cccc(N2C(=O)c3ccc4c5c(ccc(c35)C2=O)C(=O)N(c2cccc(C(=O)O)c2)C4=O)c1	22	4	-1	5	8	6	x
COc1ccc(Nc2nnc(SC(C)C(=O)NC3CC3)s2)cc1 (stereo not given)	x	x	-2	x	x	x	x
CCN(CC(=O)Nc1ccc(OC)cc1)C(=O)CN1C(=O)NC(C)(c2ccc3ccccc3c2)C1=O (stereo not given)	0	5	2	0	-3	3	x
Brc1cccc(-c2nnc(SCc3ccon3)n2-c2ccccc2)c1	1	-1	-2	2	3	-2	x
Cc1nn(-c2ccccc2)c(Cl)c1C1C(C#N)=C(N)Oc2c1c(C)nn2-c1ccccc1 (stereo not given)	21	0	-14	3	-2	5	x
COc1ccc(C2=NOC(COc3ccc4c(C)cc(=O)oc4c3)C2)c(OC)c1 (stereo not given)	-2	2	0	3	-7	28*	24
COc1cccc(CCN2CCC(CNS(=O)(=O)c3cc(-c4cc(C)no4)ccc3C)CC2)c1	-7	2	4	-1	-3	28*	35*
Cc1sc(NC(=O)c2sc3nc4c(C)cccc4cc3c2N)c(C#N)c1C	6	-13	-19	6	1	-10	x
O=C(NCCNc1ccc([N+](=O)[O-])cc1C(F)(F)F)c1ccccc1F	2	-7	1	-6	-5	27*	26
COc1ccc(S(=O)(=O)Nc2ccccc2N2CCOCC2)cc1OC	x	-2	-2	x	6	-2	x
CCCCN(CC)C(=O)C1CCC(CNS(=O)(=O)c2cccc3nsnc23)CC1 (stereo not given)	-1	0	-3	-3	2	1	x
SMILES	GSTO1 inh	LYPLA1 inh	PAD4 FP inh	Fam108B inh	PME-1 primary	LYPLA2 counter	LYPLA2 conf	others
O=C(Cn1cnc2ccccc2c1=O)c1ccc(OC(F)F)cc1	6	0	3	2	-6	52*	67*	LYPLA2 gel ABPP=70*
CCC(C)Oc1ccc(/C=C/c2[nH]c(=O)[nH]c(=O)c2[N+](=O)[O-])cc1OC (stereo not given)	2	4	1	2	-6	-3	x
Cc1nc([N+](=O)[O-])cn1CC(=O)Nc1ccc(F)c(Cl)c1	7	-1	1	1	-6	45*	59*	LYPLA2 gel ABPP=70*
Nc1ccccc1C(=O)NCCCN1CCN(c2cccc(Cl)c2)CC1	6	9	-1	0	-5	30*	40*
Cc1cc(C)c(S(=O)(=O)N2CCN(S(=O)(=O)N3CCOCC3)CC2)c(C)c1	-1	-1	-2	-2	5	-2	x
O=C(Nc1ccc(S(=O)(=O)N2CCOCC2)cc1)c1cc(S(=O)(=O)N2CCOCC2)ccc1Cl	1	8	0	1	-2	40*	38*
C#CCOCCOCCOCCNc1nc(N2CCN(C(=O)CCCCCCCCCCNC(=O)[C@H]([C@@H](C)CC)n3cc(CCCCCN)nn3)CC2)nc(N2CCN(C(=O)CCCCCCCCCCNC(=O)[C@H]([C@@H](C)CC)n3cc(CCCCN=C(N)N)nn3)CC2)n1	-6	11	-18	-7	-16	57*	56*
OC1(c2ccc(Br)cc2)CN(c2ccccc2)C2=[N+]1CCS2 (stereo not given)	4	3	1	0	-1	6	x
CCOC(=O)c1ccccc1-n1c(C)cc(C2N=C(N)Nc3nc4ccccc4n32)c1C (stereo not given)	-3	9	-1	5	-143	71*	77*
CCCCCN1CC(=O)N2Cc3[nH]c4ccccc4c3C[C@H]2C1=O	-1	-1	-3	-5	-2	56*	56*	LYPLA2 gel ABPP=38
